Assay results as given in PubChem BioAssay AID1963315 (National Center for Advancing Translational Sciences (NCATS), 2024).
Results filed as inconclusive are left out. A number with no mark means an inactive call. Calls of active or inactive are those of the source. The call rests on the fitted dose curve.

Each compound was assayed against Tyrosine-protein kinase ABL1 (Homo sapiens) (UniProt P00519) (assay: ABL1 kinase (ABL1-N-HiBiT) SDR gain of signal screen). Conditions: Purified ABL1-N-HiBiT enzyme, Nano-Glo HiBiT luminescence, 30 min compound incubation; series mostly up to 32.9 µM; activity change, gain of signal: at the top concentration.
Source text: National Center for Advancing Translational Sciences (NCATS),
National Institute of Health (NIH), Maryland
Discovery and optimization of novel protein-binding ligands underlies many of the methods and applications of biology, drug discovery, clinical diagnostics, and environmental toxicology. Assays for detecting the interaction of, for example, a molecule with a macromolecular target also referred to here as the target of interest (TOI) is dependent on a compatible output technology. Depending on the nature and knowledge surrounding the TOI, whether a receptor, enzyme, regulatory subunit or scaffold, or a sequence-defined nucleic acid folded into a complex tertiary structure, assay strategies can vary widely.
Here we exploit ligand-biased changes in the structural dynamics of the target protein to control reporter alpha complementation allowing a non-competitive, non-functional, non-separation measure of ligand-target interaction.
Secondly, we show the specificity and sensitivity of the SDR for the Abelson tyrosine kinase (ABL1) compared to the serine/threonine protein kinase A, using an enriched chemical library of 128 compounds selected, in part, for activity annotated with ABL1 kinase activity using the Pharos database (3).
(1) A. S. Dixon et al., NanoLuc Complementation Reporter Optimized for Accurate Measurement of Protein Interactions in Cells. ACS Chem Biol 11, 400-408 (2016).
Chemistry & Biology, 19, 1060 - 1072 (2012).
(3) K. J. Kelleher et al., Pharos 2023: an integrated resource for the understudied human proteome. Nucleic Acids Res 51, D1405-D1416 (2023).
PROTOCOL TABLE (as described by Inglese J, Shamu CE and Guy RK. 2007)
SEQUENCE No. (e.g., 1, 2, 3, etc.); […] (e.g., C. elegans, Compounds, Incubation, Read, etc.); VALUE and DESCRIPTION.
1. Reagent. Dispense 4 uL ABL1-N-HiBiT enzyme per well at a final enzyme concentration of 10 nM in buffer without ATP (SDR assay) into columns 2-48 of four replicate Greiner 1536-well white, solid bottom high base, medium plates per assay. Dispense respective buffer without enzyme at 4 uL/well in column 1 of assay plates using BioRaptr 2.
2. Compounds. Library compounds added at 23 nL/well by pin transfer. DMSO neutral control and imatinib positive control added at 25 nL/well, transfer by Mosquito dispenser.
3. Incubation. Incubate enzyme and compounds at room temperature for 30 min, protected from light.
4. Reagent. (SDR assay) Add 3 uL/well of Nano-Glo HiBiT reagent (Promega) to assay plates with or without ATP.
5. Incubation. (SDR assay) Incubate enzyme solution and HiBiT reagent at room temperature for 10 min, protect from light.
6. Detector. (SDR assay) Luminescence measured using CCD-based camera (ViewLux) with settings as follows: Exposure, 1 sec; Gain, High; Speed, Slow; Binning, 2X.
Inglese J, Shamu CE and Guy RK, Reporting data from high throughput screening of small molecule libraries, Nature Chemical Biology, 2007, 3(8): 438-441. doi.org/10.1038/nchembio0807-438.

Chain of Tyrosine-protein kinase ABL1 (Homo sapiens) (P00519 whole entry, looked up): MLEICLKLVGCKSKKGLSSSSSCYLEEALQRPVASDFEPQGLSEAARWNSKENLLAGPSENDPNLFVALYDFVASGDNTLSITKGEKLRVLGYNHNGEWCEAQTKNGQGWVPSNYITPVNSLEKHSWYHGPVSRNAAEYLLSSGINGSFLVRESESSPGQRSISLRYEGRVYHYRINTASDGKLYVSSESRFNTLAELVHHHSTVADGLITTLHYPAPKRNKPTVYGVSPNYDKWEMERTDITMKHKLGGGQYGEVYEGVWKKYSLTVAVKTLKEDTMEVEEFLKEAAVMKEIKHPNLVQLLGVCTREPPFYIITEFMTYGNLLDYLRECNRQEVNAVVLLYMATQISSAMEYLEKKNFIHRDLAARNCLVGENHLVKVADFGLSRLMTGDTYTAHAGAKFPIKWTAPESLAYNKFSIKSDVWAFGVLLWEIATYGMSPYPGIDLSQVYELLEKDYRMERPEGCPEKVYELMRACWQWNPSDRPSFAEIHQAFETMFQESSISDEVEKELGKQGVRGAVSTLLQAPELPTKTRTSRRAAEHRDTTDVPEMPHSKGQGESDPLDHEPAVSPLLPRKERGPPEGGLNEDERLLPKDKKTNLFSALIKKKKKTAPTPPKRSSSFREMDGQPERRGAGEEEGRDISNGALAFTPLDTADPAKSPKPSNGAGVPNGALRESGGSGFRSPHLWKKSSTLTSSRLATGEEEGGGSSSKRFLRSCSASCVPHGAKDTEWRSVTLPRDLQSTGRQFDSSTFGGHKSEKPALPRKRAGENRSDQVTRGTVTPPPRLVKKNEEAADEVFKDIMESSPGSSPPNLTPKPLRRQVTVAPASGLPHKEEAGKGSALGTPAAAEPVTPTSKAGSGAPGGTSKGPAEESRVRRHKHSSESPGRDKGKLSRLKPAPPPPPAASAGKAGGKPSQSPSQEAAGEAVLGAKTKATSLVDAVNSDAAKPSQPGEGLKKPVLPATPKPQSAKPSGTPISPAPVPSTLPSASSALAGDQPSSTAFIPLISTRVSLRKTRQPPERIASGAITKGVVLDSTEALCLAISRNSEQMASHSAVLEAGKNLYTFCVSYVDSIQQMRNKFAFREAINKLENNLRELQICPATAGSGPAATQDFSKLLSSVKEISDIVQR

Row | Compound | Potency | activity change, gain of signal
1 | CCn1c(=O)c(-c2ccc(Cl)cc2Cl)cc2cnc(Nc3ccc(N4CCNCC4)c(F)c3)nc21 | 6.77 nM (active) | 
2 | O=C(Nc1cc(C(F)(F)F)ccc1N1CCCCC1)c1ccncc1 |  | -5.06%
3 | O=C(NCCO)c1cccc(-c2cc(Nc3ccc(OC(F)(F)F)cc3)ncn2)c1 |  | 16.7%
4 | CCN1CCN(Cc2ccc(NC(=O)c3ccc(C)c(NC(=O)c4cncc(-c5cccs5)c4)c3)cc2C(F)(F)F)CC1 | 5.22 nM (active) | 
5 | COc1ccc(-n2c(C)c([N+](=O)[O-])c3ccc(O)cc32)cc1 |  | 11.4%
6 | CCCS(=O)(=O)Nc1ccc(F)c(C(=O)c2c[nH]c3ncc(Cl)cc23)c1F | 9320 nM (active) | 
7 | COc1ccc(S(=O)(=O)N(C(C)=O)c2ccccc2/C=C/c2cc[n+]([O-])cc2)cc1 |  | 7.6%
8 | O=C(NOCC(O)CO)c1cc(Br)c(F)c(F)c1Nc1ccc(I)cc1F (stereo not given) |  | -2.82%
9 | N#Cc1cccc(-c2c[nH]c3ncnc(N4CCOCC4)c23)c1 | 10200 nM (active) | 
10 | CN1CCN(CCOc2cc(OC3CCOCC3)c3c(Nc4c(Cl)ccc5c4OCO5)ncnc3c2)CC1 | 12.5 nM (active) | 
11 | CN1CCN(CCCNc2ncc(Cl)c(-c3cc4c(C(=O)NC5CC5)cccc4s3)n2)CC1 |  | -13.8%
12 | Nc1ncccc1-c1nc2ccc(-c3ccccc3)nc2n1-c1ccc(C2(N)CCC2)cc1 |  | 1.51%
13 | C=CC(=O)N1CCC(Oc2cc3c(Nc4ccc(Cl)c(Cl)c4F)ncnc3cc2OC)CC1 | 10800 nM (active) | 
14 | CCn1nc(C2CCN(C(=O)CCO)CC2)nc1-c1cnc(N)c(-c2nnc(C(C)(C)C)o2)n1 | 6230 nM (active) | 
15 | C=CC(=O)N1CCC[C@@H](n2nc(-c3cccc(C(=O)Nc4ccc(C(C)C)c(C)c4)c3)c3c(N)ncnc32)C1 | 4410 nM (active) | 
16 | Cc1sc2c(c1C)C(c1ccc(Cl)cc1)=N[C@@H](CC(=O)Nc1ccc(OCCOCCOCCOCCNc3cccc4c3C(=O)N(C3CCC(=O)NC3=O)C4=O)cc1)c1nnc(C)n1-2 (stereo not given in full) |  | 4.83%
17 | CN1CCN(Cc2ccc(-c3cnc4[nH]cc(-c5ccc6[nH]ccc6c5)c4c3)cc2)CC1 | 331 nM (active) | 
18 | Cc1cc(-c2cc(O)ccc2Cl)cc2nnc(Nc3ccc(OCCN4CCCC4)cc3)nc12 | 3.69 nM (active) | 
19 | C[C@@H]1CN(CC(=O)Nc2ccc3c(c2)Cc2cccc(-c4cc(=O)cc(N5CCOCC5)o4)c2S3)C[C@H](C)O1 |  | -12.9%
20 | O=C(O)C1(Cc2cccc(Nc3nccs3)n2)CCC(Oc2cccc(Cl)c2F)CC1 (stereo not given) | 114 nM (active) | 

Row | Compound | Potency | activity change, gain of signal
21 | Cc1cc(F)ccc1-c1nc(NC(CO)CO)nc2c1ccc(=O)n2-c1c(F)cccc1F |  | -2.56%
22 | O=S(=O)(/N=C/c1c(O)ccc2ccccc12)c1cccs1 |  | 1.83%
23 | Cc1cc(Nc2ncc3cc(-c4c(Cl)cccc4Cl)c(=O)n(C)c3n2)ccc1F | 4.94 nM (active) | 
24 | c1cc(-c2cc(C3CCNCC3)[nH]n2)ccn1 |  | -33.3% [at 16.4 µM]
25 | Cc1nc2ccc(-n3ncc(C(=O)c4cc5ccccc5[nH]4)c3N)cc2[nH]1 | 3930 nM (active) | 
26 | Cn1cc(-c2cc3c(N4CCN(c5ncc([C@@](C)(N)c6ccc(F)cc6)cn5)CC4)ncnn3c2)cn1 | 2480 nM (active) | 
27 | Cc1c(Cl)cccc1S(=O)(=O)Nc1nc(NCCc2ccccc2)nc2c1CN(Cc1ccccc1)CC2 |  | -28.3%
28 | O=c1c(O)c(-c2ccc(O)c(O)c2)oc2cc(O)cc(O)c12 | 8310 nM (active) | 
29 | COc1cc2ncnc(Oc3cccc(NC(=O)Nc4cc(C(C)(C)C(F)(F)F)on4)c3)c2cc1OC | 234 nM (active) | 
30 | O=C(Nc1ccc(OC(F)(F)F)cc1)c1sccc1NCc1ccnc2ccccc12 |  | 19.1%
31 | Cc1[nH]c2ccccc2c1C1=C(NCCc2ccc(F)cc2)C(=O)N(C)C1=O |  | -9.98%
32 | O=C(c1cccc(Cl)c1F)N1CCN(Cc2cccc(Nc3nccs3)n2)CC1 | 3930 nM (active) | 
33 | Cc1cc(O)c2c(c1)C(=O)c1cc(O)cc(O)c1C2=O |  | 2.25%
34 | CNS(=O)(=O)c1ccc2c(c1)/C(=C/c1[nH]c3c(c1CCCN1CCN(C)CC1)CCCC3)C(=O)N2 | 932 nM (active) | 
35 | CN1CCN(c2ccc(Nc3ncc4cc(C#N)c(=O)n(C5CCCC5)c4n3)cc2)CC1 | 29.5 nM (active) | 
36 | COc1cc2ncnc(-n3nc(-c4ccccn4)nc3N)c2cc1OC | 111 nM (active) | 
37 | Cc1ccc(-n2nc(C(C)(C)C)cc2NC(=O)NCc2cc(F)ccc2Oc2ccc3c(cnn3CCO)c2)cc1 | 67.9 nM (active) | 
38 | C=CC(=O)Nc1cccc(Oc2nc(Nc3ccc(N4CCN(C)CC4)cc3OC)ncc2Cl)c1 |  | 10.9%
39 | Cc1nc(NC(=O)N2CCC[C@H]2C(N)=O)sc1-c1ccnc(C(C)(C)C(F)(F)F)c1 | 2090 nM (active) | 
40 | COc1ccc(CNC(=O)Nc2ncc([N+](=O)[O-])s2)cc1 |  | -14.6%
